# Compound activity (PubChem)
# B2AR arrestin: agonists driving beta-arrestin recruitment to human beta2-adrenergic receptor; AID 492947; P07550; hit rate 0.02% among 330,000; Potency, µM (series often up to 46.1 µM), without a hit: top-dose activation, most hits filed as activators; beta-arrestin recruitment to beta2AR, cell-based reporter;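 note: 0% = DMSO controls and full agonism = EC100 isoproterenol or metaproterenol; nearly all actives have a fitted effect of over 65% in size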
# EPAC2 antag: blocks human EPAC2 exchange factor. Q8WZA2. EPAC2 GEF exchange of Rap1B-BODIPY-GDP, fluorescence. Potency, µM (highest dose often 114 µM), inactives show at the highest dose activity, negative = inhibition, most hits filed as inhibitors. hit rate 0.18% among 360,000; note: % is set by controls: 0 for no effect and ±100 for the full control effect; nearly all actives have a fitted effect of over 45% in size
# Target sequence (Q8WZA2 whole entry, looked up): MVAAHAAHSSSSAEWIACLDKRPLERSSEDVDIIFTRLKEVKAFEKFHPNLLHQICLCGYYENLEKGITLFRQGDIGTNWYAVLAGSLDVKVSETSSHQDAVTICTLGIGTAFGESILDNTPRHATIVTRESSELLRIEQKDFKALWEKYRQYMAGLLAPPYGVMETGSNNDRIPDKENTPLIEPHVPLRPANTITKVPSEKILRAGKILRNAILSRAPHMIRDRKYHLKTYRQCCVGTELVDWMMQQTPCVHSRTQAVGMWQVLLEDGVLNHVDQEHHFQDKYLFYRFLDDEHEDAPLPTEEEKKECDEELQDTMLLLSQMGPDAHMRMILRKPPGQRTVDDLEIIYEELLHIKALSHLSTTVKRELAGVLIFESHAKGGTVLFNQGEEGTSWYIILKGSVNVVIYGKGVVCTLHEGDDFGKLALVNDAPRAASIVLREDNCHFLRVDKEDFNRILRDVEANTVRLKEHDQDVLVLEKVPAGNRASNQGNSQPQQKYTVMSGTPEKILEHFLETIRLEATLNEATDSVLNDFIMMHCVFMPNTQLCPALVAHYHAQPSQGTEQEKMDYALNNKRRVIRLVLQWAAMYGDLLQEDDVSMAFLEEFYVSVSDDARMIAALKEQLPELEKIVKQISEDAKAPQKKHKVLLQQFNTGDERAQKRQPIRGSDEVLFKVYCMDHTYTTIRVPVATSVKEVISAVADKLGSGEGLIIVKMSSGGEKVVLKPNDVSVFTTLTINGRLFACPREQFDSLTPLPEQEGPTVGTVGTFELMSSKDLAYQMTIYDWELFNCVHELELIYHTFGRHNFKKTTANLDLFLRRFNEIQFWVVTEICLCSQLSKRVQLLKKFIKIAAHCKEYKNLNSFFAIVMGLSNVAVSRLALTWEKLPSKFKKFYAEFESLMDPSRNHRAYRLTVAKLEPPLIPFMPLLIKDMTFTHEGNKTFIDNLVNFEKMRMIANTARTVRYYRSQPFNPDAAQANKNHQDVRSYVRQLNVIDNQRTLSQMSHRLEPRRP
# EPAC1 ag: EPAC1 (human) agonism; O95398; EPAC1 agonist qHTS, biochemical assay; response scale: 100% = response to 6.5 mM cAMP; Potency, µM (highest dose often 154 µM), for inactives: at the top dose activation, usual class: activators; hit rate 0.073% among 360,000; note: nearly all actives have a fitted effect of over 60% in size
#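 Normalized to 6.5 mM cAMP, activity reflects EPAC1-catalysed release of BODIPY-GDP from Rap1B, followed kinetically over 30 min at 480 nm excitation, 540 nm emission. Reaction contained 100 nM EPAC1, 250 nM Rap1B-BODIPY-GDP, 50 uM GDP.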
# EPAC2 agonist: EPAC2 (human) agonism | EPAC2 activation, biochemical qHTS; response scale: 100% = 6.5 mM cAMP response | Potency, µM (doses to about 154 µM), inactives show at the top dose activation, hits mostly activators | hit rate 0.079% among 360,000 | AID 720711; note: nearly all actives have a fitted effect of over 50% in size
#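 Fluorescence exchange assay: 100 nM EPAC2 with 250 nM RAP1B-BODIPY-GDP and 50 uM GDP; compounds tested as a concentration-titration series (qHTS). Loss of Rap1-bound BODIPY-GDP fluorescence read at 480/540 nm; data normalized to 6.5 mM cAMP.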
# EPAC1 antag: blocks human EPAC1 exchange factor; O95398; EPAC1 GEF assay, Rap1b-BODIPY-GDP exchange fluorescence; Potency, µM (titrated, usually from 115 µM), inactives show top-dose activity change, negative = inhibition, actives largely listed as inhibitors; hit rate 0.14% among 360,000; AID 720709;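 note: plate controls were vehicle for no effect and positive control for full effect; nearly all actives have a fitted effect of over 50% in size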
# Starred values were filed as active, the others as inactive; u = inconclusive; x = not tested or not shown. Only some compounds are listed: those with a hit (about 0.4% of all), similar ones and a draw of the others. Calls come from the whole dose curve; as a rule, active = well fitted curve in the direction sought with a large enough effect; inconclusive = small, poorly fitted or top-dose-only effect, or another doubt; inactive = no such curve, though single readings can be large; an effect the other way counts as inactive or inconclusive. Potency is the fitted concentration of half-maximal effect.
SMILES,B2AR arrestin,EPAC2 antag,EPAC1 ag,EPAC2 agonist,EPAC1 antag
CCn1c(O)c(C=Nc2ccc(N3CCOCC3)cc2)c(=O)n(CC)c1=S,0%,112%,7%,100µM*,1%
CC[C@H](C)/C=C(C)/C=C/C1=CC2=C(Cl)C(=O)[C@](C)(OC(C)=O)C(=O)C2=CO1,-1%,8.9µM*,12%,10%,u
Cc1ccc(C(O)P(=O)(OCCC(C)C)c2ccc(N(C)C)cc2)cc1 (configuration not stated),0%,u,-20%,-14%,3%
CCCOP(=O)(c1ccc(N(C)C)cc1)C(O)c1ccc(Cl)cc1Cl (configuration not stated),0%,u,2%,10%,-24%
COC1C(C)OC(OC2CC(C)(O)Cc3cc4c(c(O)c32)C(=O)c2c(O)cc3c(c2C4=O)OC2OC3(C)C(O)C(N(C)C)C2O)C(OC)C1(C)OC (configuration not stated),x,10%,100µM*,12%,130%
On1ccccc1=S,u,-13%,-13%,8%,2%
Cn1cccc1/C=C1\C(=O)NC(=O)N(Cc2ccccc2Cl)C1=O,0%,-4%,-7%,5%,79µM*
C/C(=C/CCC(C)[C@H]1CC[C@@]2(C)C3=C(CC[C@]12C)[C@@]1(C)CCC(=O)C(C)(C)[C@@H]1CC3)C(=O)O (some centres not stated),-1%,u,-29%,-1%,u
CN1C(=O)/C(=C/c2cccn2-c2ccc3ccccc3c2)C(=O)NC1=S,0%,1%,-16%,-4%,32µM*
CCCCCCC1CC(C)(C(=O)CNc2nncs2)OC1=O (configuration not stated),-1%,u,5%,-3%,-6%
O=P(Nc1cccc(F)c1)(Oc1ccccc1F)Oc1ccccc1F,0%,35µM*,14%,23%,u
CNCC(O)c1ccc(OC(=O)C(C)(C)C)c(OC(=O)C(C)(C)C)c1 (configuration not stated),u,1%,4%,3%,-19%
Cc1cccc(NP(=O)(Oc2ccccc2F)Oc2ccccc2F)c1,-1%,u,11%,6%,-15%
Oc1ccc(Cl)cc1Cc1cc(Cl)ccc1O,-1%,79µM*,4%,9%,-13%
O=C1NC(=O)N(Cc2ccco2)C(=O)/C1=C/c1ccc(-c2cccc([N+](=O)[O-])c2)o1,0%,-27%,4%,0%,50µM*
S=C(Nc1ccccc1)Nc1ccccn1,x,-5%,89µM*,2%,15%
Cn1cccc1/C=C1\C(=O)NC(=O)N(CCC2=CCCCC2)C1=O,0%,5%,3%,-8%,-4%
C=CCN1C(=O)NC(=O)/C(=C\c2ccc(-c3ccccc3[N+](=O)[O-])o2)C1=O,0%,-6%,14%,0%,-20%
CCCCn1c(NS(=O)(=O)c2ccc(C)cc2)c(C(=O)OCC)c2nc3ccccc3nc21,0%,-9%,112µM*,-8%,u
COc1cccc(Cn2c(=O)oc3ccccc32)c1,0%,u,-6%,-2%,-28%
CCOc1ccccc1-n1c(O)c(C=Nc2ccc(N(CC)CC)cc2)c(=O)[nH]c1=O,-1%,32%,71µM*,100µM*,8%
CCN(CC)c1ccc(N=Cc2c(O)n(-c3ccccc3C)c(=O)[nH]c2=O)cc1,-2%,9%,100µM*,89µM*,-1%
CCN1/C(=C\C=C\C2=[N+](CC)c3ccccc3C2(C)C)C(C)(C)c2ccccc21,-1%,73%,79µM*,50µM*,94%
CCN(CC)c1ccc(N=Cc2c(O)n(-c3ccccc3)c(=O)[nH]c2=O)cc1,0%,40%,-18%,-10%,-9%
O=C1NC(=O)N(c2ccccc2)C(=O)/C1=C/c1ccc(Sc2ccccc2)o1,0%,3%,8%,2%,11%
O=C(C[C@H]1C=C[C@H](NC(=O)Nc2ccccc2F)[C@@H](CO)O1)NCc1ccc(-c2ccccc2)cc1,x,u,-1%,3%,5%
Cc1ccc2c(c1)C=CC(C#N)N2C(=O)Oc1ccccc1 (configuration not stated),x,u,-18%,3%,-19%
O=C1NC(=O)N(c2cccc(Cl)c2)C(=O)/C1=C\c1ccc(Sc2nc3ccccc3[nH]2)o1,-1%,-3%,-2%,1%,45µM*
O=C1NC(=O)N(c2ccccc2F)C(=O)/C1=C/c1ccc(Sc2nc3ccccc3[nH]2)o1,-1%,-1%,14%,-1%,25µM*
C[C@H](CO)N1C[C@H](C)[C@@H](CN(C)C(=O)Nc2ccc(C(F)(F)F)cc2)Oc2c(NS(=O)(=O)c3cccs3)cccc2C1=O,0%,-20%,-11%,-4%,u
